In the library only some 3.2% were active in any assay of this set; here they are far more common.
A3A deaminase = APOBEC3A ssDNA deaminase inhibitors, primary screen, selectivity assay for APOBEC3G inhibitor project, biochemical, FAM/TAMRA oligo cleavage fluorescence; DNA dC->dU-editing enzyme APOBEC-3A (Homo sapiens), P31941; AID 493011, 2011; recombinant A3A, FAM/TAMRA ssDNA deamination fluorescence; actives 0.41% (n = 330,000); inhibition, % at 20 µM;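 active = at least 40% inhibition at 20 µM here, with at most 30% in a related deaminase screen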;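 also: plate controls were A3A with DMSO for no effect and wells lacking A3A enzyme for full effect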
Target sequence (P31941 whole entry, looked up): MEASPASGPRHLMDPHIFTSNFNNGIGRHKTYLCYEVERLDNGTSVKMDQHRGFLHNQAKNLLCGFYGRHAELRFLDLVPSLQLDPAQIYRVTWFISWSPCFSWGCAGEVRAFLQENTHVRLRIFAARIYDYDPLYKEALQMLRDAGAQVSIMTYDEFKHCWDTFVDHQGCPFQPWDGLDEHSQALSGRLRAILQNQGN
AHR act = AHR activators, primary screen, cell-based, luminescence, luciferase reporter, human | activation, % at 5 µM | AHR-responsive luciferase reporter cells | actives 2.5% (n = 320,000); in the data active = activation above about 47%;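 also: 0% = vehicle wells and 100% = reference agonist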
NTR1 agonist = agonists of human NTR1, primary screen, imaging, U2OS cells, beta-arrestin-GFP, high content; NTR1-U2OS beta-arrestin-GFP spot imaging, agonist mode; activation, % at 20 µM; actives 0.17% (n = 330,000);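 active = activation at or above 40% of the spot to cytoplasm intensity ratio, with at least 20 cells analyzed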;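 also: 0% = DMSO without peptide and 100% = 100 nM NTR1 peptide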
A3G deaminase = APOBEC3G DNA deaminase inhibitors, primary screen, biochemical, fluorescence, single-stranded DNA substrate, uHTS. actives 0.28% (n = 330,000). recombinant A3G, ssDNA deamination FAM/TAMRA fluorescence. inhibition, % at 20 µM. AID 493012, 2011;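 active = inhibition of at least 40% at 20 µM, with no more than 30% in the related APOBEC3A deaminase screen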;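 also: plate controls were DMSO wells with A3G for no effect and wells lacking A3G enzyme for full effect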
Target sequence (Q9HC16 whole entry, looked up): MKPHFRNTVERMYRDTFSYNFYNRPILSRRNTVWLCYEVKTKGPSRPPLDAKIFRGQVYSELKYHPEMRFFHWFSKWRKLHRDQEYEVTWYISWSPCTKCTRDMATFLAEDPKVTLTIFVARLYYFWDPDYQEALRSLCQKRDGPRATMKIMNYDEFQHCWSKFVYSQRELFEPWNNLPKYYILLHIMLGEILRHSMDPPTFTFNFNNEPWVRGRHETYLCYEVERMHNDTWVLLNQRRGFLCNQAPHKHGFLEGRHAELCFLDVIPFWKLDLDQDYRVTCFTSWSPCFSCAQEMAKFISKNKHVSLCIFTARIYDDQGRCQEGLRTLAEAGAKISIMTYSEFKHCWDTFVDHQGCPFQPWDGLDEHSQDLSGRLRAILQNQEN
A3A conf = APOBEC3A deaminase inhibitors, retest, confirmation, selectivity assay for APOBEC3G inhibitor project, biochemical, single concentration, fluorescence readout; shares compounds with A3A deaminase; recombinant A3A, ssDNA deaminase UDG fluorescence assay; inhibition, % at 20 µM; actives 63% (n = 1,400);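 active = inhibition reaching a set limit, 80% of the first screen's cutoff, at 20 µM in any replicate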;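 also: plate controls were DMSO wells with A3A for no effect and wells lacking A3A enzyme for full effect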
UDG ctr A3A = E. coli UDG inhibitors, confirmation, counter-screen for APOBEC3A inhibitor project, biochemical, single concentration, fluorescence, FAM/TAMRA oligo; shares compounds with A3A deaminase; UDG counterscreen, FAM/TAMRA uracil oligo fluorescence; inhibition, % at 20 µM; 1,000 tested, under 10 active; AID 504714, 2011; call rule not given here
Starred values were filed as active, the others as inactive; nt = no result shown.

SMILES | A3A deaminase | AHR act | NTR1 agonist | A3G deaminase | A3A conf | UDG ctr A3A
CCOC(=O)c1ccc(NC(=O)c2nc[nH]c2C(=O)N(CC)CC)cc1 | 3 | 30 | 1 | 3 | nt | nt
O=C(O)c1nsc(Cl)c1Cl | 99* | 0 | 0 | -4 | -1 | -3
Cc1cc(C)c(C(=O)COc2cccnc2[N+](=O)[O-])cc1C | 4 | -2 | 5 | -1 | nt | nt
COC(=O)C1=C(C)N(Cc2ccccc2)C(=NCc2cccc(C(F)(F)F)c2)N[C@H]1c1cccc(C(F)(F)F)c1 | -2 | 1 | 23 | -6 | nt | nt
COCc1[nH][nH]c(=O)c1/C=N/N1CCOCC1 | -2 | 0 | 0 | -3 | nt | nt
Nc1nc(-c2ccc3c(c2)OCCO3)cs1 | -4 | 11 | 1 | -2 | nt | nt
COc1ccccc1N(CC(=O)NCC1CCCO1)C(=O)CNS(=O)(=O)c1ccccc1 (configuration not stated) | 3 | 1 | 1 | 0 | nt | nt
CN1CCC(N(C)S(=O)(=O)c2ccc(NC(=O)COc3ccc([N+](=O)[O-])cc3)cc2)CC1 | 50* | -2 | 0 | 9 | 52* | -1
O=C(O)COc1ccc(/C=N/NC(=O)C2CCCN2S(=O)(=O)c2ccc(Cl)cc2)cc1 (configuration not stated) | 51* | 6 | 0 | 4 | 13 | nt
O=C(CC1(O)C(=O)Nc2cc(Cl)cc(Cl)c21)c1ccccc1O (configuration not stated) | 65* | 1 | 2 | -1 | -10 | 1
CCc1ccc(/C=C/c2c[nH]c3ccccc23)[n+](CC)c1 | 65* | 24 | 2 | 20 | 69* | 0
Cc1ccc(C)c(OCC(O)CN2C(C)CCCC2C)c1 (configuration not stated) | 0 | 7 | 1 | 2 | nt | nt
Fc1ccc(Nc2ncnc3sc4c(c23)CCC4)cc1 | 61* | 22 | 1 | -5 | 0 | 2
Cn1c2ccccc2c2cc(/C=N/NC(=O)c3cc(O)cc(O)c3)ccc21 | 55* | 2 | 1 | 20 | 60* | 2
CCCCn1c(N)c(N(CCOC)C(=O)c2cc(-c3ccc(OC)c(OC)c3)nc3ccccc23)c(=O)[nH]c1=O | 52* | -1 | 0 | 9 | 40* | -1
N#C/C(=C\c1c(N2CCCCCC2)nc2ccccn2c1=O)C(=O)NC1CCS(=O)(=O)C1 (configuration not stated) | 44* | -4 | 0 | -9 | -3 | -2
O=C(/C=C/c1ccco1)OCC(=O)N1CCCCC1 | 49* | -2 | -1 | 14 | 38* | 3
CCCCOc1ccc(C(=O)N/N=C/c2ccc(OCCN3CCCCC3)c(OC)c2)cc1 | -2 | 0 | 2 | -9 | nt | nt
CCN(CC)CCOc1ccc2c(c1)C(=NO)c1cc(OCCN(CC)CC)ccc1-2 | 47* | 1 | 1 | 26 | 37* | -1
CN(C)c1ccc(Cl)cc1N | -2 | 2 | 4 | -9 | nt | nt
Cc1ccc(CN(Cc2ccco2)C(=S)NCC(=O)NCc2cccnc2)cc1 | 3 | 3 | 2 | 3 | nt | nt
CCN1CCN(c2ccc(S(=O)(=O)N3CCCCC3)cc2NC(=O)CC(NC(C)=O)c2ccccc2)CC1 (configuration not stated) | 88* | 1 | -1 | 13 | 65* | 3
C[N+]1(CCCOC(=O)C2(c3ccccc3)CCCC2)CCOCC1 | 85* | 1 | 0 | 28 | 69* | -3
CCOC(=O)C1=C(c2ccccc2)N=c2s/c(=C\c3ccco3)c(=O)n2C1c1cccs1 (configuration not stated) | 42* | 0 | 0 | 13 | 19* | -3
CSc1nc2nc3c(cn2n1)C(=O)CC(c1ccccc1)C3 (configuration not stated) | -10 | 1 | 2 | -12 | nt | nt
SMILES | A3A deaminase | AHR act | NTR1 agonist | A3G deaminase | A3A conf | UDG ctr A3A
CCn1c(=O)c(C(=O)CN2CCN(S(=O)(=O)c3ccc(C)cc3C)CC2)c(N)n(Cc2ccccc2)c1=O | 44* | 2 | 8 | 7 | 2 | nt
COC(=O)C1=C(C)N(Cc2ccccc2)C(=NCCCCO)N[C@H]1CCc1ccccc1 | 44* | -2 | 0 | 4 | 67* | -3
OCCCn1c(CCCNc2nc(-c3cccc(Br)c3)cs2)nc2cc(Cl)c(N3CCCCC3)cc21 | -3 | 18 | 4 | -7 | nt | nt
N#Cc1ccc(CN2CCN(C(=O)Cn3nc(C(N)=O)c4ccccc4c3=O)CC2)cc1 | 58* | -3 | -1 | 6 | 25 | nt
CC(C(=O)NCCCc1ccccc1)c1ccc([N+](=O)[O-])cc1 (configuration not stated) | -5 | -1 | 0 | -5 | nt | nt
CCCCc1ccc(NC(=O)Nc2c(C)n(C)n(-c3ccccc3)c2=O)cc1 | 62* | 3 | 0 | -3 | -9 | 2
O=C(COc1ccc(Br)cc1Br)NN1C(=O)c2ccccc2C1=O | 55* | 6 | -1 | -9 | 11* | 8
O=C(c1ccc(OC2CCN(C/C=C/c3ccc(F)cc3)CC2)cc1)N1CCCC1 | -5 | -1 | 2 | -7 | nt | nt
COC(=O)c1ccc(N2NC(=O)/C(=C/c3ccc(-c4ccc(Cl)c(C(=O)O)c4)o3)C2=O)cc1 | 59* | nt | -1 | 27 | 70* | -3
Cc1ccccc1N1CC(C(=O)Nc2nnc(SCC(=O)Nc3nccs3)s2)CC1=O (configuration not stated) | 48* | 0 | 3 | -10 | 9 | 6
COc1ccc(Br)cc1CN(C)C(=O)C1=CC=CN2CCS(=O)(=O)N=C12 | 55* | -1 | -1 | 3 | 51* | 3
C=C(C)[C@@H](O)COc1c2ccoc2cc2oc(=O)ccc12 | -1 | 30 | 0 | -4 | nt | nt
c1nc(N2CCCC2)c2[nH]cnc2n1 | 1 | -3 | 0 | -6 | nt | nt
O=C(CSc1nc2ccccc2s1)Nc1cc(S(=O)(=O)N2CCOCC2)ccc1O | 5 | 13 | 0 | 1 | nt | nt
CCc1noc(C)c1C(=O)N(CCOC)c1c(N)n(CC(C)C)c(=O)[nH]c1=O | 43* | 8 | -1 | 6 | 2 | nt
COc1ccc(NC(=O)/C(C#N)=C\c2ccc(Br)o2)cc1 | 71* | 43 | 2 | 21 | 42* | -2
